Source: PubChem BioAssay
NPC1 promoter act: activators of NPC1 promoter; Huh7 NPC1 promoter luciferase reporter, 24 h; Potency, µM (titrated, usually from 9.22 µM), inactives show at the top dose activation, hits mostly activators; hit rate 2.4% among 320,000; AID 485313; further: % of control where 0% means no effect; nearly all actives have a fitted effect of over 60% in size
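In 1536-well qHTS, Huh7 cells harboring an NPC1 promoter–luciferase construct received compound for 24 h; activation was quantified by luminescence following luciferase reagent addition.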
SMN2 splice up: enhancers of SMN2 splice variant expression | HEK293 SMN2-luciferase splicing reporter, luminescence, 30-36 h | Potency, µM (doses to about 46.1 µM), inactives show at the highest dose activity change, positive = activation, actives largely listed as activators | hit rate 2.8% among 210,000; further: % of control where 0% means no effect; nearly all actives have a fitted effect of over 55% in size
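HEK293 cells carry an SMN2 […]–luciferase reporter in which exon 7 inclusion puts luciferase in frame. Cells were plated 10-12 h before compound addition, then incubated 30-36 h at 37C. ONE-Glo luminescence was read; sodium butyrate at 4.5 mM final served as control.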
FLuc counter: firefly luciferase modulation, counter-screen for miR-21 project | P08659 | purified FLuc, Km substrates, luminescence inhibition | Potency, µM (titrated, usually from 57.5 µM), for the others: at the top dose activity change, negative = inhibition, actives largely listed as inhibitors | hit rate 6.9% among 360,000 | AID 588342;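 further: plate controls were vehicle for no effect and reference inhibitor for full effect; nearly all actives have a fitted effect of over 55% in size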
Target sequence (P08659 whole entry, looked up): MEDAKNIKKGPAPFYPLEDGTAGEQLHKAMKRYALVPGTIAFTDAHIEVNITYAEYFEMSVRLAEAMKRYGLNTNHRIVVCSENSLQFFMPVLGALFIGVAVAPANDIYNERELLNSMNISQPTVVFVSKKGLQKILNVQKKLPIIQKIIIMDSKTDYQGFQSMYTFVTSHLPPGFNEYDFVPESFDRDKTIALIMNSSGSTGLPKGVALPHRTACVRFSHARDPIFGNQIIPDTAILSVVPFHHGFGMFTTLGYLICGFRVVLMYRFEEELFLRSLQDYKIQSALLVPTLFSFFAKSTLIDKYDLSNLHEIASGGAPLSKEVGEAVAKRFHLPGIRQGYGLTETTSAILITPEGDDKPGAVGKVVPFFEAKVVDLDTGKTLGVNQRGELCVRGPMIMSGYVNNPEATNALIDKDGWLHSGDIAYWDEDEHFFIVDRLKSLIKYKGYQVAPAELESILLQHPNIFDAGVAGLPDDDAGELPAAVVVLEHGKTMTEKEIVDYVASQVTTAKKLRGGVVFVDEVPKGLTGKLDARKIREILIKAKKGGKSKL
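Purified P. pyralis luciferase, 10 nM final, with Km-level 10 uM D-luciferin and 10 uM ATP in 50 mM Tris acetate pH 7.5, 10 mM Mg acetate, 0.01% Tween-20, 0.05% BSA; 6-point qHTS titration about 60 µM downward; luminescence read.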
ELG1 genotoxic: genotoxicity induction in ELG1-luciferase HEK293T cells. HEK293T ELG1-luciferase reporter, luminescence, 16 h. Potency, µM (doses to about 46 µM), without a hit: at the top dose activity change, positive = activation, hits mostly activators. hit rate 1.3% among 330,000. AID 504466; further: % of control where 0% means no effect; nearly all actives have a fitted effect of over 60% in size
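Screening used a luciferase reporter fused to human ELG1 in HEK293T cells. Luminescence was read on a CCD plate imager after 16 hr exposure and 30 min ONE-Glo incubation.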
Rab9 prom act: activators of Rab9 promoter. Huh7 Rab9 promoter-luciferase reporter, luminescence, 24 h. Potency, µM (doses to about 9.22 µM), inactives show at the highest dose activation, negative = inhibition, most hits filed as activators. hit rate 2.8% among 320,000; further: % of control where 0% means no effect; nearly all actives have a fitted effect of over 60% in size
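Luminescence read-out: Huh7 cells stably expressing Rab9-luciferase, treated 24 h with compound at 37 °C, then lysed with luciferase reagent for 10 min at ambient before reading.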
p53 reactivator: restores transcriptional activity of mutant p53; Potency, µM (doses to about 92.2 µM), for the others: top-dose activity change, positive = activation, actives largely listed as activators; hit rate 0.063% among 320,000; H1299 p53-A138V BP100-luciferase reporter, luminescence, 24 h; AID 504706; further: % of control where 0% means no effect; nearly all actives have a fitted effect of over 45% in size
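p53-null H1299 cells stably carrying temperature-sensitive p53-A138V and a BP100-luciferase reporter were pinned with compounds (4-point, 1:5 series) and held 24 hrs at 37 deg C. Luminescence was read 10 min after detection reagent.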
* marks the source's active call; other numbers are inactive results; [ ] = dose if it differs, or a comment. A selection: hits, their analogues and other compounds. The true share with any hit is near 7.3%. The call rests on the fitted dose curve; in most records, active means well fitted curve in the direction sought with a large enough effect; inconclusive means small, poorly fitted or top-dose-only effect, or another doubt; inactive means no such curve, though single readings can be large; an effect the other way counts as inactive or inconclusive. Potency means the concentration at half of the fitted maximal effect.

Results for O=C(Nc1ccc2nc3ccccc3nc2c1)c1ccc(Br)cc1 ?
NPC1 promoter act: 18.8%; SMN2 splice up: 3.2%; FLuc counter: -2.5%; ELG1 genotoxic: -0.7%; Rab9 prom act: 28.1%; p53 reactivator: 3.4%

How did COC(=O)[C@H](Cc1ccccc1)NC(=O)O[C@@H]1C(=O)c2ccc(OC)cc2O[C@H]1c1ccc2c(c1)OCO2 do in these assays?
SMN2 splice up: -7.8%

How did Cc1cc(C)cc(S(=O)(=O)Nc2cccc(-c3ccc(N4CCOCC4)nn3)c2)c1 do in these assays?
FLuc counter: 12µM*

Results for Cc1c(Cl)cccc1NC(=O)CCS(=O)(=O)c1ccc2c(c1)CC(=O)N2C ?
FLuc counter: -0.6%

Results for CC1=CC(C)(C)Nc2ccc(OC(=O)c3cccnc3)cc21 ?
NPC1 promoter act: -9.5%; SMN2 splice up: -7.4%; FLuc counter: -16.1%; ELG1 genotoxic: 6.8%; Rab9 prom act: 4.4%; p53 reactivator: -64.6%

What do the screens show for `N/C(CC(=O)Nc1ccc(F)c(Cl)c1)=N\OC(=O)c1cccs1`?
NPC1 promoter act: 5.1%; FLuc counter: -0.4%; ELG1 genotoxic: -6.6%; Rab9 prom act: 0.8%; p53 reactivator: 5.2%

Results for CCOc1ccc(-c2cc(C(=O)N3CCN(C)CC3)c3ccccc3n2)cc1 ?
NPC1 promoter act: 2.82µM*; SMN2 splice up: 11.2µM*; FLuc counter: 0.601µM*; ELG1 genotoxic: inconclusive; Rab9 prom act: 2.51µM*; p53 reactivator: 27.8%

Results for C(=N\Nc1nc2ccccc2[nH]1)/c1cccc2nccnc12 ?
NPC1 promoter act: -4.7%; FLuc counter: inconclusive; ELG1 genotoxic: inconclusive; Rab9 prom act: -4.0%; p53 reactivator: 6.3%

Results for O=C(Nc1ccc(F)c(Cl)c1)c1cc(-c2ccco2)on1 ?
NPC1 promoter act: -3.3%; FLuc counter: inconclusive; ELG1 genotoxic: 4.7%; Rab9 prom act: 2.5%; p53 reactivator: 12.9%

What do the screens show for `CCOc1ccc(-c2nc(CNC(=O)NC3CCCCC3)c(C)o2)cc1`?
FLuc counter: -9.8%

Results for N#C/C(=C\c1c(Oc2ccc(F)cc2)nc2ccccn2c1=O)c1nc2ccccc2s1 ?
SMN2 splice up: 7.7%; FLuc counter: -16.7%

Results for CC(C)C[C@@H](CSc1ccc(Br)cc1)N1CCN(C)CCC1=O ?
NPC1 promoter act: 3.55µM*; FLuc counter: 19µM*; ELG1 genotoxic: inconclusive; Rab9 prom act: inconclusive; p53 reactivator: 14.1%

What do the screens show for `O=C(c1cnc(-c2ccccc2)s1)c1ccc(Cl)cc1Cl`?
NPC1 promoter act: -2.1%; SMN2 splice up: -0.4%; FLuc counter: inconclusive; ELG1 genotoxic: -1.0%; Rab9 prom act: 8.3%; p53 reactivator: -0.8%

How did Cc1ccc(C)c(Cn2c(SCC(=O)N(C)Cc3ccccc3)nc3ccccc32)c1 do in these assays?
FLuc counter: 5.2%

How did Cc1ccc(Nc2nc(CSc3nnc(-c4cccnc4)n3-c3ccccc3F)cs2)cc1 do in these assays?
NPC1 promoter act: 8.6%; SMN2 splice up: 18.1%; FLuc counter: 2.39µM*; ELG1 genotoxic: 3.7%; Rab9 prom act: 3.6%; p53 reactivator: 10.7%

What do the screens show for `CC(=O)Nc1ccc(-c2cn3cc(C)ccc3n2)cc1`?
NPC1 promoter act: 3.16µM*; SMN2 splice up: 4.47µM*; FLuc counter: 1.9µM*; ELG1 genotoxic: inconclusive; Rab9 prom act: 1µM*; p53 reactivator: inconclusive

Results for CCOC(=O)c1sc2nc(C)cc(-c3ccccc3)c2c1N ?
NPC1 promoter act: -6.4%; SMN2 splice up: -17.9%; FLuc counter: 0.6%; ELG1 genotoxic: 1.7%; Rab9 prom act: -17.2%; p53 reactivator: -6.1%

How did Cc1ccc(CSC2=Nc3ccccc3C3=NC(CC(=O)NC4CCCCC4)C(=O)N23)cc1 (configuration not stated) do in these assays?
FLuc counter: 2.4%

What do the screens show for `CCCCNC(=O)CCC1N=C2c3ccccc3N=C(SCC(=O)NCCc3ccc(OC)c(OC)c3)N2C1=O` (configuration not stated)?
FLuc counter: 2.2%

What do the screens show for `Cc1ccc(C(=O)Nc2nnc(-c3ccco3)o2)cc1`?
NPC1 promoter act: 3.55µM*; SMN2 splice up: 12.6µM*; FLuc counter: 13.5µM*; ELG1 genotoxic: inconclusive; Rab9 prom act: 3.98µM*; p53 reactivator: inconclusive

What do the screens show for `Cc1cc2cc(CNC(=O)Nc3ccccc3)ccc2[nH]1`?
NPC1 promoter act: inconclusive; SMN2 splice up: inconclusive; FLuc counter: 19µM*; ELG1 genotoxic: inconclusive; Rab9 prom act: inconclusive; p53 reactivator: 14.8%

Results for CC(=O)c1cnn(-c2ccccc2)c1C ?
NPC1 promoter act: -2.1%; SMN2 splice up: 13.6%; FLuc counter: -2.6%; ELG1 genotoxic: 4.4%; Rab9 prom act: -3.6%; p53 reactivator: -0.2%

How did COc1ccc(-c2cc(C(F)(F)F)n3nc(C(=O)Nc4sc5c(c4C(=O)OC(C)C)CCC(C)C5)cc3n2)cc1 (configuration not stated) do in these assays?
SMN2 splice up: 0.1%; FLuc counter: -0.4%

How did O=C1c2ccccc2-c2nnc(-c3ccc(O)cc3)cc21 do in these assays?
NPC1 promoter act: 0.631µM*; SMN2 splice up: 6.31µM*; FLuc counter: 0.536µM*; ELG1 genotoxic: inconclusive; Rab9 prom act: 0.501µM*; p53 reactivator: -7.5%

How did C=CCC1(CC=C)CCCN1C(=O)c1cc(COc2ccc(C)nc2)on1 do in these assays?
NPC1 promoter act: -24.1%; FLuc counter: 19µM*; ELG1 genotoxic: 17.3%; Rab9 prom act: -28.9%; p53 reactivator: inconclusive

How did Cc1cccc(C)c1NC(=O)c1cccc(COc2cc(Cl)ccc2Cl)c1 do in these assays?
NPC1 promoter act: 15.1%; SMN2 splice up: 12.6µM*; FLuc counter: -6.5%; ELG1 genotoxic: 16.3%; Rab9 prom act: 15.6%; p53 reactivator: inconclusive

Results for C=CCC1(CC=C)CCCN1C(=O)c1cc(COc2ccc(F)c(F)c2)on1 ?
NPC1 promoter act: -0.4%; FLuc counter: 1.1%; ELG1 genotoxic: -9.8%; Rab9 prom act: 0.7%; p53 reactivator: 18.6%

How did COc1cc(C(=O)Oc2ccccc2/C=N/NC(=O)c2ccc(C)cc2)cc(OC)c1OC do in these assays?
NPC1 promoter act: inconclusive; SMN2 splice up: -64.7%; FLuc counter: 6.01µM*; ELG1 genotoxic: 17.2%; Rab9 prom act: inconclusive; p53 reactivator: 2.1%

How did Cc1ccc(-n2nc(C(=O)Nc3ccc(C)c(F)c3)c3c4ccccc4n(C)c3c2=O)cc1 do in these assays?
SMN2 splice up: 4.2%; FLuc counter: -5.5%

How did O=C(CC(Nc1ccccc1)C(=O)O)c1ccccc1 (configuration not stated) do in these assays?
NPC1 promoter act: 3.16µM*; SMN2 splice up: 12.6µM*; FLuc counter: 0.849µM*; ELG1 genotoxic: inconclusive; Rab9 prom act: 2.82µM*; p53 reactivator: inconclusive
